Experimental data: PubChem BioAssay (NCATS)
Several values for one entry are separate records, joined by “and”; a condition that tells them apart may be missing. Equal values may be shown once. Records with an inconclusive call do not appear. Unmarked numbers belong to inactive results. Activity calls are given as the source filed them. Calls follow the shape of the dose curve; as a rule, active = well fitted inhibition curve with a large enough effect; inconclusive = small, poorly fitted or top-dose-only effect; inactive = flat fitted curve, though single readings scatter.

test system: Zika virus NS2B-NS3 protease; test: Primary screen GU AMC qHTS for Zika virus inhibitors (AID 1347154); settings: Zika NS2B-NS3 unlinked protease, AMC fluorogenic substrate; series mostly up to 54.1 µM; activity change, negative = inhibition: at the top concentration;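 as to activity change, negative = inhibition: 0% = no-inhibitor control and -100% = no-enzyme control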
Method in brief: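 Fluorogenic AMC-substrate cleavage by noncovalent NS2B-NS3 protease complex (25 nM, pH 8.0 Tris buffer with Tween 20) followed for 15 minutes at room temperature (~20% conversion). Percent inhibition from ex340/em450 signal change, fitted by 4-parameter Hill equation.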
Also: nearly all actives have a fitted effect of over 70% in size.
Potency is read from the fitted curve at half-maximal effect.

Structure (SMILES) | Potency | activity change, negative = inhibition
COc1cc2ncc(-c3ccccc3)nc2cc1OC | 6.31 µM (active) and 2.38 µM (active) | 
Cc1ccc(OC[C@H](O)[C@H](C)NC(C)C)c2c1CCC2 |  | 9.19%
COc1cc(C[C@H]2C(=O)OC[C@@H]2Cc2ccc(OC)c(OC)c2)ccc1O |  | -0.426%
O=S(=O)(c1ccccc1)N(CC(F)(F)F)c1ccc(C(O)(C(F)(F)F)C(F)(F)F)cc1 |  | -6.6%
CCc1ccccc1OC[C@@H](O)CN[C@H]1CCCc2ccccc21 |  | -4.02%
NC(=O)C[C@@H](N)C(=O)O |  | 6.79%
CN(C)CCCn1cc(C2=C(c3c[nH]c4ccccc34)C(=O)NC2=O)c2ccccc21 |  | -3.17%

test system: not listed separately; test: Confirmatory screen GU Rhodamine qHTS for Zika virus inhibitors qHTS (AID 1347157); settings: purified enzyme assay, Rhodamine110 substrate fluorescence, 15 min; series mostly up to 114 µM; activity change, negative = inhibition: at the top concentration
Method in brief: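 Percent inhibition came from the 15-min rise in Rhodamine110 fluorescence (1.5 microM substrate, ~15% conversion), normalized to no-inhibitor and no-enzyme wells and Hill-fitted. Unlinked protease, 25 nM, pH 8.0 Tris buffer; compounds up to 114 microM, 15-min preincubation.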

Structure (SMILES) | Potency
CC(C)C[C@H](CO)Nc1nc(S[C@@H](C)c2ccccc2)nc2nc(N)sc12 | 55.5 µM (active)
O=C(Nc1ccc(/C=C/c2ccc(NC(=O)c3cc(S(=O)(=O)O)c4cccnc4c3O)cc2S(=O)(=O)O)c(S(=O)(=O)O)c1)c1cc(S(=O)(=O)O)c2cccnc2c1O | 2.82 µM (active)
O=C(O)c1cc(N(Cc2ccc(C3CCCCC3)cc2)C(=O)c2ccc(Oc3ccccc3)cc2)ccc1O | 1.75 µM (active)
C=C1/C(=C/C=C2\CCC[C@]3(C)[C@@H]([C@H](C)/C=C/[C@@H](C)C(C)C)CC[C@@H]23)C[C@@H](O)C[C@@H]1O | 49.4 µM (active)
O=C(O)c1cccc(-c2ccc(-c3cn(C(=O)N4CCCCC4Cc4ccccc4)nn3)cc2)c1 (stereo not drawn) | 4.41 µM (active)
N#Cc1ccc(N2N=C3c4ccc(C(=O)O)cc4CC[C@@H]3[C@@H]2C2CCCC2)cc1Cl | 2.21 µM (active)
